Experimental findings from PubChem BioAssay are described below.

The nature of this assay: NFkB reporter suppression in cystic fibrosis bronchial cells – cell-based, uHTS hits, panel, cytotoxicity readout, dose response (AID 624344). As to conditions: CF bronchial epithelial cells, PAF-induced NFkB reporter inhibition, with PAF, run 2; at 79 µM (top of the series) unless noted.
A word on the inhibition: it is the relative decrease from the control value, in per cent. On to `CCCCCCCCCc1nc2sc3c(c2c(=O)n1NC(=O)c1ccc([N+](=O)[O-])cc1)CC(C)(C)OC3`, for which the inhibition was 115%.
For `Nc1nc(N)nc(-c2cc([N+](=O)[O-])ccc2O)n1`, the inhibition amounted to 66.7%.
Regarding `Nc1nc(N)nc(-c2ccc(Cl)c(Cl)c2)n1`, the inhibition was determined as 101%.
Under `O=C(Nc1cccnc1)c1sc2cccc(F)c2c1Cl` stands 92.7%; under `COc1ccc(S(=O)(=O)N(C(C)=O)c2ccc(OC(C)=O)c3ccccc23)cc1[N+](=O)[O-]`, 99.4% [at 39.5 µM].
In the case of `CN(C)CCCN(C(=O)CCS(=O)(=O)c1ccccc1)c1nc2cc3c(cc2s1)OCO3` it was 73%; in that of `CCN1CCN(Cc2ccc(NC(=O)c3ccc(C)c(NC(=O)c4csc(-c5ccncc5)n4)c3)cc2C(F)(F)F)CC1`, 101%; in that of `FC(F)(F)c1nnc2c(Sc3ccccc3)nc3ccccc3n12`, 88.4%.
Under `Cc1ccc(C(=O)c2cc([N+](=O)[O-])ccc2N2CCCCC2)c(C)c1` stands 54.3%; under `CCCNC(=O)COC(=O)c1ccccc1C(=O)c1ccc(Cl)c([N+](=O)[O-])c1`, 99.9%; under `COc1ccc(-c2oc3ccc(-c4ccc5c(c4)OCO5)cc3c2C#CC2(O)CCCCC2)cc1`, 91.6%.
As to `O=C1OC(Nc2nc(-c3ccc(F)cc3)cs2)c2ccccc21` (stereo not given), the inhibition came out at 113%.
As for `CC(C)C[C@@H]1NC(=O)[C@H](Cc2ccccc2)N(C)C(=O)[C@H](C)NC(=O)c2ccccc2NC(=O)[C@H](Cc2ccc(O)cc2)N(C)C1=O`, the inhibition came out at 103%.
`CN(C)CCCN(C(=O)CCOc1ccccc1)c1nc2c(F)cccc2s1`: the inhibition worked out at 99.1%.
For the compound `O=C(Nc1cccc(Cl)c1)Nc1cc(S(=O)(=O)N2CCCCC2)ccc1Cl`, the inhibition worked out at 97.2%.
